Measurements taken from PubChem BioAssay (NCATS).
Inconclusive results are not listed. Activity calls are given as the source filed them. Calls come from the whole dose curve; as a rule, active = well fitted cell-killing curve with a large enough effect; inconclusive = small, poorly fitted or top-dose-only effect, or effect the other way; inactive = no such curve, though single readings can be large or run the other way.

Test: Quantitative High-Throughput drug screen in 47 multiple myeloma cell lines against the NCATS MIPE library collection: RPMI8226_ATCC cell viability assay (AID 1919871); note: nearly all actives have a fitted effect of over 30% in size
Conditions: RPMI8226 myeloma viability, CellTiter-Glo ATP luminescence, 48 h; series mostly up to 45.8 µM; viability (% of control): at the top concentration
Description: PI: Beverly A. Mock Ph.D.
Laboratory of Cancer Biology and Genetics,
Center for Cancer Research, National Cancer Institute,
National Institute of Health, Bethesda, Maryland
Drug resistance and disease progression are common in multiple myeloma (MM) patients, underscoring the need for new therapeutic combinations. […] We hypothesized that effective combinations would reduce MYC expression and enhance p16 activity. […] These preclinical data identify potentially useful drug combinations for evaluation in drug-resistant MM and reveal potential mechanisms of combined drug sensitivity.
Described herein is the primary MIPE qHTS used to cherrypick compounds. Validated compounds were then further tested for potential synergistic activiy.
[1] Peat TJ, Gaikwad SM, Dubois W, Gyabaah-Kessie N, Zhang S, Gorjifard S, Phyo Z, Andres M, Hughitt VK, Simpson RM, Miller MA, Girvin AT, Taylor A, Williams D, D'Antonio N, Zhang Y, Rajagopalan A, Flietner E, Wilson K, Zhang X, Shinn P, Klumpp-Thomas C, McKnight C, Itkin Z, Chen L, Kazandijian D, Zhang J, Michalowski AM, Simmons JK, Keats J, Thomas CJ, Mock BA. Drug combinations identified by high-throughput screening promote cell cycle transition and upregulate Smad pathways in myeloma. Cancer Lett. 2023 Aug 1;568:216284. doi: 10.1016/j.canlet.2023.216284. Epub 2023 Jun 24. PMID: 37356470; PMCID: PMC10408729.
SEQUENCE No. (e.g., 1, 2, 3, etc.); […] (e.g., Cells, Incubation, Reagent, etc.); VALUE and DESCRIPTION.
1; Cells; 5 uL; white, solid bottom 1536-well Greiner assay plate.
2; Compounds; 23 nL; Kalypsis pin tool (Wako USA) equipped with a 1536-well pin head to transfer to the assay plates.
3; Incubation; 48 hours; 37C incubation.
4; Reagent;5uL; CellTiter Glo (Promega).
5; Detector; 425V; Luminescence; Viewlux PerkinElmer.
NOTES (numbers refer to Sequence numbers above)
1. The cell-based screening methods employed in this study were like those previously published. Briefly, the corresponding myeloma cell lines were screened in 1,536-well plates with 500 cells, 5-uL per well for inhibition of cell viability (assessed by measuring ATP levels with CellTiterGlo).
2. NCATS MIPE 4.0 library of approved and investigational drugs were added using the Kalypsis pin tool. Wells treated with DMSO only for 100% viability and media only for 0% viability were used as controls.
3. The assay plates were covered and incubated for 48 hours in a 37C, 5% CO2 incubator with controlled humidity.
4. After 48 hours, CellTilter-GloTM luminescent substrate mix (Promega) reagent was added to the assay plate and plates we incubated for 5 min at room temperature.
5. Signal was measured as median relative luminescence units on a ViewLux (PerkinElmer) multiplate reader.
[1] Heske CM, Davis MI, Baumgart JT, Wilson K, Gormally MV, Chen L, Zhang X, Ceribelli M, Duveau DY, Guha R, Ferrer M, Arnaldez FI, Ji J, Tran HL, Zhang Y, Mendoza A, Helman LJ, Thomas CJ. Matrix Screen Identifies Synergistic Combination of PARP Inhibitors and Nicotinamide Phosphoribosyltransferase (NAMPT) Inhibitors in Ewing Sarcoma. Clin Cancer Res. 2017 Dec 1;23(23):7301-7311. doi: 10.1158/1078-0432.CCR-17-1121. Epub 2017 Sep 12. PMID: 28899971; PMCID: PMC6636827.
Potency is the fitted concentration of half-maximal effect.

Row | SMILES | Potency | viability (% of control)
1 | Nc1ccn([C@@H]2O[C@H](CO)[C@H](O)C2(F)F)c(=O)n1 | 0.469 µM (active) | 
2 | CC(C)c1ccc(Cn2ccc3c4c(N)nc(NC5CC5)nc4ccc32)cc1 | 14.8 µM (active) | 
3 | CC(C)(C)c1cnc(CSc2cnc(NC(=O)C3CCNCC3)s2)o1 | 0.332 µM (active) | 
4 | Cc1ccc(S(=O)(=O)Nc2cc(Cl)ccc2C(=O)Nc2nc(-c3ccccc3)cs2)cc1 | 16.6 µM (active) | 
5 | CCN(CC)CCNC(=O)c1ccc2nc(-c3ccccc3)c(-c3ccc(CN4CCC(n5c(=O)[nH]c6ccccc65)CC4)cc3)nc2c1 | 20.9 µM (active) | 
6 | C[C@]1(CO)CN(c2cc(C(=O)Nc3ccc4c(c3)-c3c(c(C(N)=O)nn3-c3ccc(F)cc3)CC4)c(Cl)cn2)C[C@@]1(C)CO | 2.96 µM (active) | 
7 | CC(C)(C)c1cc(C(C)(C)C)c(NC(=O)c2c[nH]c3ccccc3c2=O)cc1O |  | 110% (inactive)
8 | Cc1cc(Nc2cc(N3CCN(C)CC3)nc(C=Cc3ccccc3)n2)n[nH]1 | 13.6 µM (active) | 
9 | CCC[C@H](NC(=O)C(C#N)=Cc1cccc(Br)n1)c1ccccc1 | 2.96 µM (active) | 
10 | C=CC(=O)N1CCC[C@@H](n2nc(-c3ccc(Oc4ccccc4)cc3)c3c(N)ncnc32)C1 | 20.9 µM (active) | 
11 | Cc1cc(Nc2cc(CN3CCOCC3)c3nc(C)c(Cc4ccc(Cl)cc4F)n3n2)n[nH]1 | 2.35 µM (active) | 
12 | O=C(Nc1cn[nH]c1-c1nc2ccc(CN3CCOCC3)cc2[nH]1)NC1CC1 | 10.5 µM (active) | 
13 | COC(=O)C[C@](O)(CCCC(C)(C)O)C(=O)O[C@@H]1C(OC)=C[C@]23CCCN2CCc2cc4c(cc2[C@H]13)OCO4 |  | 115% (inactive)
14 | COc1c(OCCCN2CCOCC2)ccc2c3n(c(=NC(=O)c4cnc(N)nc4)nc12)CCN3 | 0.129 µM (active) | 
15 | Cc1ccc2nc(NC(=O)CSc3nc4c(c(=O)n3-c3ccccc3)SCC4)sc2c1 | 16.6 µM (active) | 
16 | NC1(Cc2ccc(Cl)cc2)CCN(c2ncnc3[nH]ccc23)CC1 | 14.8 µM (active) | 
17 | CC(C)c1cc(-c2n[nH]c(=O)n2-c2ccc3c(ccn3C)c2)c(O)cc1O | 0.0372 µM (active) | 
18 | Cc1[nH]c2ccccc2c1CCNCc1ccc(C=CC(=O)NO)cc1 | 0.118 µM (active) | 
19 | NC(=O)c1c(OCc2c(F)cc(Br)cc2F)nsc1NC(=O)NCCCCN1CCCC1 | 23.5 µM (active) | 
20 | CC(NCc1ccc2c(c1)nc(NC(=O)c1ccc(-c3cn[nH]c3)s1)n2CC(C)(C)O)C(C)(C)C (stereo not given) | 0.743 µM (active) | 

Row | SMILES | Potency | viability (% of control)
21 | COc1cc(-c2nn(C3CCC(N4CCN(C(C)=O)CC4)CC3)c3ncnc(N)c23)ccc1NC(=O)c1cc2ccccc2n1C (stereo not given) | 18.7 µM (active) | 
22 | O=C(Nc1nc2cccc(-c3ccc(CN4CCS(=O)(=O)CC4)cc3)n2n1)C1CC1 | 18.7 µM (active) | 
23 | O=c1c2ccccc2nc2n1CCc1c-2[nH]c2ccccc12 |  | 116% (inactive)
24 | C1=CCOCc2cc(ccc2OCCN2CCCC2)Nc2nccc(n2)-c2cccc(c2)OCC1 | 5.9 µM (active) | 
25 | Cc1ccc(C(=O)Nc2cccc(C(F)(F)F)c2)cc1-c1ccc2nc(NCCN3CCOCC3)ncc2c1 | 5.9 µM (active) | 
26 | O=C(NC1CCNCC1)c1[nH]ncc1NC(=O)c1c(Cl)cccc1Cl | 1.05 µM (active) | 
27 | CCCCCCCCCC(=O)N[C@@H](Cc1c[nH]c2ccccc12)C(=O)N[C@H](CC(N)=O)C(=O)N[C@@H](CC(=O)O)C(=O)N[C@@H]1C(=O)NCC(=O)N[C@@H](CCCN)C(=O)N[C@@H](CC(=O)O)C(=O)N[C@H](C)C(=O)N[C@@H](CC(=O)O)C(=O)NCC(=O)N[C@H](CO)C(=O)N[C@@H]([C@@H](C)CC(=O)O)C(=O)N[C@@H](CC(=O)c2ccccc2N)C(=O)O[C@@H]1C |  | 133% (inactive)
28 | CCCNC(=O)Nc1ccc(Oc2ncnc3cc(OC)c(OC)cc23)cc1Cl | 0.935 µM (active) | 
29 | CCCCOc1c(C(=O)c2c(F)cc(C)cc2F)cnc2n[nH]cc12 | 5.9 µM (active) | 
30 | CCCCc1nc2cc(C=CC(=O)NO)ccc2n1CCN(CC)CC | 1.32 µM (active) | 
31 | COc1cc2c(NC3CCN(C(C)C)CC3)nc(C3CCCCC3)nc2cc1OCCCN1CCCC1 | 6.62 µM (active) | 
32 | Cc1nc2cnc3ccc(C#Cc4cccnc4)cc3c2n1-c1ccc(C(C)(C)C#N)cc1 | 0.0833 µM (active) | 
33 | O=c1[nH]c(=O)n(C2CCCO2)cc1F (stereo not given) |  | 102% [at 92.2 µM] (inactive)
34 | CC(=O)OCCN1C(=O)c2c(C)nc3ccc(S(=O)(=O)N4CCOCC4)cc3c2C1=O |  | 121% (inactive)
35 | CC=CC1=C(C(=O)O)N2C(=O)[C@H](NC(=O)[C@H](N)c3ccc(O)cc3)[C@@H]2SC1 |  | 117% (inactive)
36 | COc1cc(C(C)C)c2c(c1)S(=O)(=O)N(COc1cc(=O)n3cccc(OCCN4CCCCC4)c3n1)C2=O |  | 93.3% (inactive)
37 | CCN1CCN(CC(=O)Nc2ccc(-c3cccc4c(=O)cc(N5CCOCC5)oc34)c3sc4ccccc4c23)CC1 | 1.87 µM (active) | 
38 | O=C(c1cncc(Br)c1)N1CCC(N2CCCC2)CC1 |  | 110% (inactive)
39 | COc1ccc(F)c(F)c1C(=O)c1cnc(NC2CCN(S(C)(=O)=O)CC2)nc1N | 2.96 µM (active) | 
40 | COc1cccc2c(NCc3ccccc3)nc(-n3c(N)nc4ccccc43)nc12 | 8.33 µM (active) | 
